# According to the supplement of paper PMC4022240:
# ± gives the standard deviation.
# T1: HaloTag-ATRX ADD domain (163-292)
# T1 chain: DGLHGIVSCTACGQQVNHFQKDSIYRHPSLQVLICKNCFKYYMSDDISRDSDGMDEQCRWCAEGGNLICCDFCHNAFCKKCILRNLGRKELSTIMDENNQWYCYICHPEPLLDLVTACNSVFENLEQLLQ
# Molecular target: T1, HaloTag-ATRX ADD domain (163-292)
# Assay: peptide microarray binding signal (635 nm), min-max normalized on array (fraction of array maximum); higher = stronger binding
# Details: peptide region: Unmod H1 variant; binder concentration: 50 nM
# Procedure, shortened: (§1)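 Binding signal is the mean intensity of triplicate spots, min-max scaled within each library. Histone 13-mer peptide–cellulose conjugates were spotted in triplicate on nitrocellulose with a Cy3 tracer and blocked overnight at 4°C. Probing lasted 1 h at 4°C, either with biotin-labelled HaloTag reader fusions (10 nM to 1 μM) and streptavidin-Alexa Fluor 647 or with rabbit histone antibodies (1:10,000 to 1:2,000) and anti-rabbit Alexa 647. An Axon GenePix 4000B read signal at 635 nm and misprints at 532 nm.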
row,Binder,peptide microarray binding signal
1,KPKKATGAATPKK [Unmod H1 variant K P K K A T G A A T P K K],0.00674 ± 0.0014
2,KAKKAGAAKAKKP [Unmod H1 variant K A K K A G A A K A K K P],0.01282 ± 3.1e-05
3,ALAAAGYDVEKNN [Unmod H1 variant A L A A A G Y D V E K N N],0.021 ± 0.00023
4,TKPKTAKPKKAAP [Unmod H1 variant T K P K T A K P K K A A P],0.0172 ± 0.00023
5,GAAKRKASGPPVS [Unmod H1 variant G A A K R K A S G P P V S],0.0168 ± 0.00018
6,GVSLAALKKALAA [Unmod H1 variant G V S L A A L K K A L A A],0.0641 ± 0.057
7,PPVSELITKAVAA [Unmod H1 variant P P V S E L I T K A V A A],0.0304 ± 0.017
8,PKKAKKPAAAAGA [Unmod H1 variant P K K A K K P A A A A G A],0.0116 ± 7.8e-05
9,TPKKSAKKTPKKA [Unmod H1 variant T P K K S A K K T P K K A],0.0108 ± 0.0035
10,TLVQTKGTGASGS [Unmod H1 variant T L V Q T K G T G A S G S],0.0308 ± 0.012

# Same assay, conditions: peptide region: Unmod H1 variant; binder concentration: 500 nM
row,Binder,peptide microarray binding signal
1,KPKKATGAATPKK [Unmod H1 variant K P K K A T G A A T P K K],0.00957 ± 0.00063
2,KAKKAGAAKAKKP [Unmod H1 variant K A K K A G A A K A K K P],0.0114 ± 0.00065
3,ALAAAGYDVEKNN [Unmod H1 variant A L A A A G Y D V E K N N],0.0215 ± 0.001
4,TKPKTAKPKKAAP [Unmod H1 variant T K P K T A K P K K A A P],0.0103 ± 0.00048
5,GAAKRKASGPPVS [Unmod H1 variant G A A K R K A S G P P V S],0.00757 ± 0.00056
6,GVSLAALKKALAA [Unmod H1 variant G V S L A A L K K A L A A],0.0257 ± 0.0036
7,PPVSELITKAVAA [Unmod H1 variant P P V S E L I T K A V A A],0.00833 ± 0.00045
8,PKKAKKPAAAAGA [Unmod H1 variant P K K A K K P A A A A G A],0.00771 ± 0.00013
9,TPKKSAKKTPKKA [Unmod H1 variant T P K K S A K K T P K K A],0.0104 ± 0.0011
10,TLVQTKGTGASGS [Unmod H1 variant T L V Q T K G T G A S G S],0.0171 ± 0.0029

# Molecular target: HaloTag-ING2 PHD (mouse Ing2 200-280)
# Assay: as above
# Details: peptide region: Unmod H1 variant; binder concentration: 10 nM
# Procedure, shortened: as §1
row,Binder,peptide microarray binding signal
1,KPKKATGAATPKK [Unmod H1 variant K P K K A T G A A T P K K],0.003939 ± 2.1e-05
2,KAKKAGAAKAKKP [Unmod H1 variant K A K K A G A A K A K K P],0.00424 ± 5.8e-05
3,ALAAAGYDVEKNN [Unmod H1 variant A L A A A G Y D V E K N N],0.00991 ± 0.00043
4,TKPKTAKPKKAAP [Unmod H1 variant T K P K T A K P K K A A P],0.00173 ± 2.1e-05
5,GAAKRKASGPPVS [Unmod H1 variant G A A K R K A S G P P V S],0.00245 ± 5e-05
6,GVSLAALKKALAA [Unmod H1 variant G V S L A A L K K A L A A],0.00621 ± 0.00023
7,PPVSELITKAVAA [Unmod H1 variant P P V S E L I T K A V A A],0.00382 ± 0.00018
8,PKKAKKPAAAAGA [Unmod H1 variant P K K A K K P A A A A G A],0.00322 ± 4.7e-05
9,TPKKSAKKTPKKA [Unmod H1 variant T P K K S A K K T P K K A],0.00322 ± 4.7e-05
10,TLVQTKGTGASGS [Unmod H1 variant T L V Q T K G T G A S G S],0.00734 ± 0.00017

# Same assay, conditions: peptide region: Unmod H1 variant; binder concentration: 100 nM
row,Binder,peptide microarray binding signal
1,KPKKATGAATPKK [Unmod H1 variant K P K K A T G A A T P K K],0.00893 ± 0.00084
2,KAKKAGAAKAKKP [Unmod H1 variant K A K K A G A A K A K K P],0.00935 ± 0.00021
3,ALAAAGYDVEKNN [Unmod H1 variant A L A A A G Y D V E K N N],0.0252 ± 0.0029
4,TKPKTAKPKKAAP [Unmod H1 variant T K P K T A K P K K A A P],0.00567 ± 0.00041
5,GAAKRKASGPPVS [Unmod H1 variant G A A K R K A S G P P V S],0.00822 ± 0.00024
6,GVSLAALKKALAA [Unmod H1 variant G V S L A A L K K A L A A],0.0162 ± 0.0004
7,PPVSELITKAVAA [Unmod H1 variant P P V S E L I T K A V A A],0.00397 ± 0.00022
8,PKKAKKPAAAAGA [Unmod H1 variant P K K A K K P A A A A G A],0.00652 ± 0.00013
9,TPKKSAKKTPKKA [Unmod H1 variant T P K K S A K K T P K K A],0.0121 ± 0.0049
10,TLVQTKGTGASGS [Unmod H1 variant T L V Q T K G T G A S G S],0.0165 ± 0.00046

# Molecular target: anti-H3K4me3 antibody ab8580
# Assay: as above
# Details: peptide region: Unmod H1 variant; binder concentration: 1:2,000 dilution
# Procedure, shortened: as §1
row,Binder,peptide microarray binding signal
1,KPKKATGAATPKK [Unmod H1 variant K P K K A T G A A T P K K],0.000925 ± 2.1e-05
2,KAKKAGAAKAKKP [Unmod H1 variant K A K K A G A A K A K K P],0.000906 ± 2.4e-05
3,ALAAAGYDVEKNN [Unmod H1 variant A L A A A G Y D V E K N N],0.0067 ± 0.0027
4,TKPKTAKPKKAAP [Unmod H1 variant T K P K T A K P K K A A P],0.00108 ± 6.8e-05
5,GAAKRKASGPPVS [Unmod H1 variant G A A K R K A S G P P V S],0.000793 ± 1.2e-05
6,GVSLAALKKALAA [Unmod H1 variant G V S L A A L K K A L A A],0.00157 ± 0.00018
7,PPVSELITKAVAA [Unmod H1 variant P P V S E L I T K A V A A],0.00296 ± 0.001
8,PKKAKKPAAAAGA [Unmod H1 variant P K K A K K P A A A A G A],0.000736 ± 1.2e-05
9,TPKKSAKKTPKKA [Unmod H1 variant T P K K S A K K T P K K A],0.000812 ± 4.4e-05
10,TLVQTKGTGASGS [Unmod H1 variant T L V Q T K G T G A S G S],0.00255 ± 9.7e-05

# Same assay, conditions: peptide region: Unmod H1 variant; binder concentration: 1:10,000 dilution
row,Binder,peptide microarray binding signal
1,KPKKATGAATPKK [Unmod H1 variant K P K K A T G A A T P K K],0.00171 ± 5.9e-05
2,KAKKAGAAKAKKP [Unmod H1 variant K A K K A G A A K A K K P],0.00148 ± 2.9e-05
3,ALAAAGYDVEKNN [Unmod H1 variant A L A A A G Y D V E K N N],0.00702 ± 0.00034
4,TKPKTAKPKKAAP [Unmod H1 variant T K P K T A K P K K A A P],0.00097 ± 9.9e-06
5,GAAKRKASGPPVS [Unmod H1 variant G A A K R K A S G P P V S],0.000799 ± 8.3e-06
6,GVSLAALKKALAA [Unmod H1 variant G V S L A A L K K A L A A],0.00262
7,PPVSELITKAVAA [Unmod H1 variant P P V S E L I T K A V A A],0.0028 ± 0.00019
8,PKKAKKPAAAAGA [Unmod H1 variant P K K A K K P A A A A G A],0.001541 ± 1.5e-05
9,TPKKSAKKTPKKA [Unmod H1 variant T P K K S A K K T P K K A],0.00137 ± 4.9e-05
10,TLVQTKGTGASGS [Unmod H1 variant T L V Q T K G T G A S G S],0.00388 ± 0.00013

# Molecular target: anti-H3K9me3 antibody ab8898
# Assay: as above
# Details: peptide region: Unmod H1 variant; binder concentration: 1:2,000 dilution
# Procedure, shortened: as §1
row,Binder,peptide microarray binding signal
1,KPKKATGAATPKK [Unmod H1 variant K P K K A T G A A T P K K],0.000408 ± 1.2e-05
2,KAKKAGAAKAKKP [Unmod H1 variant K A K K A G A A K A K K P],0.000423 ± 8.2e-06
3,ALAAAGYDVEKNN [Unmod H1 variant A L A A A G Y D V E K N N],0.00281 ± 0.0003
4,TKPKTAKPKKAAP [Unmod H1 variant T K P K T A K P K K A A P],0.000227 ± 4.1e-06
5,GAAKRKASGPPVS [Unmod H1 variant G A A K R K A S G P P V S],0.000211 ± 4.5e-06
6,GVSLAALKKALAA [Unmod H1 variant G V S L A A L K K A L A A],0.00131 ± 4.4e-05
7,PPVSELITKAVAA [Unmod H1 variant P P V S E L I T K A V A A],0.00106 ± 4.4e-05
8,PKKAKKPAAAAGA [Unmod H1 variant P K K A K K P A A A A G A],0.000483 ± 9.2e-06
9,TPKKSAKKTPKKA [Unmod H1 variant T P K K S A K K T P K K A],0.000287 ± 1.1e-05
10,TLVQTKGTGASGS [Unmod H1 variant T L V Q T K G T G A S G S],0.0019 ± 0.00012

# Same assay, conditions: peptide region: Unmod H1 variant; binder concentration: 1:10,000 dilution
row,Binder,peptide microarray binding signal
1,KPKKATGAATPKK [Unmod H1 variant K P K K A T G A A T P K K],0.00121 ± 2.4e-05
2,KAKKAGAAKAKKP [Unmod H1 variant K A K K A G A A K A K K P],0.00075 ± 7.9e-06
3,ALAAAGYDVEKNN [Unmod H1 variant A L A A A G Y D V E K N N],0.00357 ± 0.00017
4,TKPKTAKPKKAAP [Unmod H1 variant T K P K T A K P K K A A P],0.000577 ± 6.2e-06
5,GAAKRKASGPPVS [Unmod H1 variant G A A K R K A S G P P V S],0.000634
6,GVSLAALKKALAA [Unmod H1 variant G V S L A A L K K A L A A],0.00161 ± 3.1e-05
7,PPVSELITKAVAA [Unmod H1 variant P P V S E L I T K A V A A],0.00144 ± 5.7e-05
8,PKKAKKPAAAAGA [Unmod H1 variant P K K A K K P A A A A G A],0.00098
9,TPKKSAKKTPKKA [Unmod H1 variant T P K K S A K K T P K K A],0.000865 ± 9e-06
10,TLVQTKGTGASGS [Unmod H1 variant T L V Q T K G T G A S G S],0.00231 ± 7.5e-05
